# Assay results as given in PubChem BioAssay (Tox21).
# Inconclusive results are not listed. A call without a number means that no potency is given here. Values without a mark were called inactive. Active and inactive are the calls of the source. Calls follow the shape of the dose curve; as a rule, active = well fitted cell-killing curve with a large enough effect in the repeat runs; inconclusive = weak or mixed curves, or effect the other way; inactive = no such curve, though single readings can be large or run the other way.
# Assay: qHTS assay to identify small molecule antagonists of the peroxisome proliferator-activated receptor gamma (PPARg) signaling pathway - cell viability counter screen (AID 743194); also: nearly all actives have a fitted effect of over 55% in size
# Conditions: PPARg-bla HEK293H viability, CellTiter-Glo luminescence, 17 h; Potency: co-treated with 50 nM rosiglitazone; series mostly up to 62.6 µM
# From the text: U.S. Tox21 Program National Center for Advancing Translational Sciences [NCATS] NIH Chemical Genomics Center [NCGC] U.S. Environmental Protection Agency [EPA] National Institutes of Environmental Health Sciences [NIEHS] National Toxicology Program [NTP] U.S. Food and Drug Administration [FDA] Tox21 Assay Overview: The peroxisome proliferator-activated receptors (PPARs) are lipid-activated transcription factors of the nuclear receptor superfamily with three distinct subtypes namely PPAR alpha, PPAR delta (also called PPAR beta) and PPAR gamma (PPARg). All these subtypes heterodimerize with Retinoid X receptor (RXR) and these heterodimers regulate transcription of various genes. PPAR-gamma receptor (glitazone receptor) is involved in the regulation of glucose and lipid metabolism. To identify the compounds that activate PPAR-gamma signaling, GeneBLAzer PPAR gamma UAS-bla HEK293H cell line (Invitrogen, Carlsbad, CA, USA) containing a beta-lactamase reporter gene under the control of an Upstream Activator Sequence (UAS) was used to screen the Tox21 compound library. The cytotoxicity of the Tox21 compound library against the PPARg-bla cell line was tested in parallel by measuring the cell viability using CellTiter-Glo assay in the same wells.
# Tox21 Assay Protocol Summary: PPARg-bla cells were dispensed at 3000 cells/5uL/well in 1536-well black wall/clear bottom plates using a Multidrop Combi (Thermo Fisher Scientific, Waltham, MA) dispenser. After the assay plates were incubated at 37 C and 5% CO2 for 5 h, 23 nL of compounds dissolved in DMSO, positive controls or DMSO only was transferred to the assay plate by a Pintool station (Kalypsys, San Diego, CA), followed by addition of 1ul Rosiglitazone (50 nM, final concentration in the wells). The assay plates were incubated at 37 C for 17 h, and then 1 uL of LiveBLAzerTM B/G FRET substrate was added using a Bioraptr Flying Reagent Dispenser (FRD) workstation (Beckman Coulter, Indianapolis, IN, USA). The assay plates were incubated at room temperature for 1 h and fluorescence intensity was measured by an Envision plate reader (PerkinElmer, Shelton, CT). For cell viability readout that measures cytotoxicity, 4 ul/well of CellTiter-Glo reagent was added into the assay plates using a Flying Reagent Dispenser. After 30 min incubation at room temperature, the luminescence intensity in the plates was measured using a ViewLux plate reader (PerkinElmer).
Structure (SMILES),Potency,"activity change, negative = cytotoxicity"
O=C1CCCCC1Cl (stereo not given),inactive,
CC[C@@H](CO)NC(=O)[C@@H]1C=C2c3cccc4c3c(cn4C)C[C@H]2N(C)C1,inactive,
CCC1(CC)C(=O)C=CNC1=O,inactive,
O=C(O)C(Cl)Br (stereo not given),inactive,
CCCCS(=O)(=O)Cl,inactive,
CCCCCCCCBr,inactive,
O=CCCl,inactive,
CS(=O)(=O)c1ccc(C(=O)C2C(=O)CCCC2=O)c(Cl)c1COCC(F)(F)F,inactive,
CC(=O)CN(CC(C)=O)N=O,inactive,
Brc1c(Br)c(Br)c(Br)c(Br)c1Br,,"-21% [at 5.95 µM, co-treated with 50 nM rosiglitazone]"
NCC1(CC(=O)O)CCCCC1,inactive,
CC(=NC#N)N(C)Cc1ccc(Cl)nc1,inactive,
CCOC(=O)c1ncn2c1CN(C)C(=O)c1c(I)cccc1-2,inactive,
CCOC(=O)NC(C)(C)Cc1ccc(Cl)cc1,inactive,
Cc1ccc2c(c1)C1CN(C)CCC1N2 (stereo not given),inactive,
Cc1ccc(S(=O)(=O)N[C@@H](CCCCN)C(=O)CCl)cc1,inactive,
CNC(=O)Oc1cc(C)c(N(C)C)c(C)c1,inactive,
CCCN1CCC[C@@H]2Cc3[nH]ncc3C[C@H]21,inactive,
CCCC[N+](=O)[O-],inactive,
CCN(CC)C1CCCCC1,inactive,

Structure (SMILES),Potency,"activity change, negative = cytotoxicity"
CC(Cc1ccccc1)NCCCCl (stereo not given),inactive,
CC(C)(O)C(Cl)(Cl)Cl,inactive,
CCCCCCC(=O)CCCCCC/C=C/C[C@@H](O)[C@H](O)[C@@](N)(CO)C(=O)O,inactive,
ClCOCCl,inactive,
C=CC1(C)OC(=O)N(c2cc(Cl)cc(Cl)c2)C1=O (stereo not given),inactive,
CCNc1nc(Cl)nc(NC(C)(C)C)n1,inactive,
CC[C@H](N)c1ccccc1,inactive,
COC(=O)c1ccccc1CS(=O)(=O)NC(=O)Nc1nc(OC)cc(OC)n1,inactive,
CCCC(C)C1(CC)C(=O)N=C(S)NC1=O (stereo not given),inactive,
CC(C)[N+](C)(CCC(C(N)=O)(c1ccccc1)c1ccccc1)C(C)C,inactive,
C=CCCC#N,inactive,
COc1cccc(C=O)c1,inactive,
O=S1(=O)OCCO1,inactive,
CC(=O)OCC1=C(C(=O)O)N2C(=O)[C@@H](N)[C@H]2SC1,inactive,
NC(=O)CS(=O)C(c1ccccc1)c1ccccc1 (stereo not given),inactive,
CC1NCCOC1c1ccccc1 (stereo not given),inactive,
C=CC(=O)OCCN(C)C,inactive,
CCOC(=O)Nc1cccc(OC(=O)Nc2ccccc2)c1,inactive,
C(COCC1CO1)OCC1CO1 (stereo not given),inactive,
CCCCCCCC(=O)Cl,inactive,
